# Test results published in ChEMBL document CHEMBL3988442, “University of Dundee, Small-Polar-MMV Screening Library” (2021).
# Key:
# [1] = biological target: T1, Aspartate--tRNA(Asp/Asn) ligase (Mycobacterium tuberculosis (strain ATCC 25618 / H37Rv)) (UniProt P9WFW3); test: Assay for Asp RNA synthetase-1 from Mycobacterium tuberculosis; type: functional; set-up: scale not given: direction of the effect not stated beside the values; settings: 30 µM; note: in the data most compounds retested in dose-response had high values
# T1 sequence (whole entry): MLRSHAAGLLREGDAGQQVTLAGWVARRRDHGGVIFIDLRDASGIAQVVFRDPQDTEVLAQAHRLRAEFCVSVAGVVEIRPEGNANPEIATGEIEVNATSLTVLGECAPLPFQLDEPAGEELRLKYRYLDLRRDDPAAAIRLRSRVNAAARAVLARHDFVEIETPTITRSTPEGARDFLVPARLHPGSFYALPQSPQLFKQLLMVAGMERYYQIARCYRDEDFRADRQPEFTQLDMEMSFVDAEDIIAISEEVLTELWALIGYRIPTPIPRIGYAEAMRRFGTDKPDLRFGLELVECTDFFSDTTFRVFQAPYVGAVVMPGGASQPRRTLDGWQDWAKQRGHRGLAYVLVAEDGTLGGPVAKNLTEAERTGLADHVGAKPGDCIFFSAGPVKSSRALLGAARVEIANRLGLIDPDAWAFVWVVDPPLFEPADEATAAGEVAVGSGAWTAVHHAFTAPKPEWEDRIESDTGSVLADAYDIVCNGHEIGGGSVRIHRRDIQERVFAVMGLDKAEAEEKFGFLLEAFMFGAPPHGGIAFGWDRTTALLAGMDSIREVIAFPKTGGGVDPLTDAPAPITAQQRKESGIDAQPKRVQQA
# [2] = biological target: Shiga toxin 2 (Escherichia coli O157:H7) (UniProt P09385+P09386); test: E. coli 0.157:H7 Shiga Toxin SOP - stx2 screening assay; type: functional; set-up: scale not given: direction of the effect not stated beside the values; settings: 30 µM
smiles,measurement,setting,value
O=C(NCc1nncn1-c1ccccc1)C1CC(=O)N(CC2CC2)C1 (stereo unspecified),Percent Effect,[1],-2.56%
same,Percent Effect,[2],23.5%
CC(C(=O)NCc1ccnc(N2CCCC2)c1)n1cncn1 (stereo unspecified),Percent Effect,[1],-2.83%
same,Percent Effect,[2],27.3%
Cc1ccc(C(=O)O)cc1S(=O)(=O)Nc1nn(-c2ccccc2)cc1C,Percent Effect,[1],5.61%
same,Percent Effect,[2],3.87%
